The source of these data is PubChem BioAssay (NCI).

Test systems include BT-549 breast; MDA-MB-435 melanoma; SW-620 colon; MCF7 breast; HCT-116 colon; HCC-2998 colon; KM12 colon.
What all share (test): NCI-60 one-dose screen, 48 h (100 = growth as untreated, 0 = no growth, -100 = all killed)
Common to all, as to details: 10 µM unless noted

Molecules are shown by their SMILES. Compounds without any hit were thinned out: in the full panel of roughly 83,000, 20% have a hit.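 Single-concentration screen, 48 h exposure, 96-well plates. Endpoint: percent growth. Below 10 = active.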 A number with no mark means an inactive call. Activity calls are given as the source filed them.

For the compound `O=C(CCCC(=O)Nc1ccc(-n2nnc3cc(Cl)c(Cl)cc32)cc1)Nc1ccc(-n2nnc3cc(Cl)c(Cl)cc32)cc1`, the growth is 51.2% with BT-549 breast; 51.2% in the assay with MDA-MB-435 melanoma; 49.6% in the assay with SW-620 colon; 22.6% in the assay with MCF7 breast; 45.3% with HCT-116 colon; 93.7% in the assay with HCC-2998 colon. For the same compound, the growth in the assay with KM12 colon is 70.9%.
With `COc1ccc2nc(-c3ccc(Cl)cc3)cc(-c3nnc(SCC(=O)Nc4ccc(/C(C)=N\O)cc4)o3)c2c1`, the growth with BT-549 breast was 25.4%; in the assay on MDA-MB-435 melanoma it was 16.4%; in the assay on SW-620 colon, 3.98% (active); in the assay with MCF7 breast it was 7.93% (active); with HCT-116 colon, 2.59% (active); with HCC-2998 colon, 82%. Further, in the assay with KM12 colon, the growth was 30.9%.
Regarding `Cc1ccn2c3c(c(C(=O)O)c2c1)C(=O)c1ccccc1C3=O`, the growth with BT-549 breast was 58.9%; in the assay on MDA-MB-435 melanoma it was -78.2% (active); with SW-620 colon, 74.1%; in the assay with MCF7 breast it was 61.1%; in the assay on HCT-116 colon it was 82.3%; in the assay on HCC-2998 colon it was 62%. Moreover, the growth in the assay on KM12 colon was 66.7%.
As for `CNCc1cccc2c1OCCOCCOCCN(CCN1CCOCC1)S(=O)(=O)c1ccc(cc1)-c1cnc(N)c(n1)C(=O)N2`, the growth in the assay on BT-549 breast is 22.3%; in the assay with MDA-MB-435 melanoma, 47.3%; in the assay on SW-620 colon, 43.4%; in the assay on MCF7 breast it was 37.8%; in the assay on HCT-116 colon, 35.9%; in the assay on HCC-2998 colon, 48.2%. Moreover, in the assay on KM12 colon, the growth is 37.5%.
`NC(N)=NC(N)=Nc1cc2ccccc2c2ccccc12`: the growth in the assay on BT-549 breast was 36.1%; with MDA-MB-435 melanoma it was 68.9%; with SW-620 colon, 22.9%; with MCF7 breast it was 2.2% (active); in the assay on HCT-116 colon, -44.5% (active); in the assay on HCC-2998 colon, 26.2%. Further, in the assay with KM12 colon, the growth was 47%.
In the case of `CC(C)(C)c1ccc2oc(=O)n(SC(Cl)(Cl)Cl)c2c1`, the growth is 98.2% with BT-549 breast; 107% in the assay on MDA-MB-435 melanoma; 76.5% with SW-620 colon; 86.4% in the assay on MCF7 breast; 103% in the assay on HCT-116 colon; 96.5% in the assay with HCC-2998 colon. In the assay on KM12 colon, the growth is 95.2%.
On to `CN(C)C1=NCCN1`, for which the growth in the assay on BT-549 breast was 97.5%; with MDA-MB-435 melanoma, 110%; in the assay on SW-620 colon, 106%; in the assay with MCF7 breast, 97.2%; in the assay with HCT-116 colon, 98.7%; in the assay on HCC-2998 colon it was 101%. Besides, in the assay on KM12 colon, the growth was 100%.
As for `c1ccc(-c2cn3ccnc3c(-c3ccc4c(c3)ncn4C3CCCCC3)n2)cc1`, the growth is 99.6% with BT-549 breast; 99.5% in the assay with MDA-MB-435 melanoma; 110% with SW-620 colon; 84.1% with MCF7 breast; 96.2% in the assay with HCT-116 colon; 105% in the assay with HCC-2998 colon. Besides, the growth in the assay with KM12 colon is 94.3%.
For `Cc1c(C(=O)Nc2nc3ccccc3[nH]2)cnn1-c1ccccn1`, the growth with BT-549 breast is 111%; with MDA-MB-435 melanoma it was 108%; with SW-620 colon, 107%; with MCF7 breast it was 95.6%; with HCT-116 colon, 97.3%; in the assay on HCC-2998 colon, 97.3%. In addition, the growth in the assay on KM12 colon was 103%.
In the case of `CO[C@@]12C=C[C@@]34CCC(=O)N3c3ccccc3[C@@H](O1)C4C2`, the growth with BT-549 breast is 105%; in the assay on MDA-MB-435 melanoma, 104%; with SW-620 colon it was 101%; in the assay with MCF7 breast, 97.9%; in the assay with HCT-116 colon, 102%; in the assay on HCC-2998 colon, 106%. Moreover, the growth in the assay with KM12 colon was 105%.
Regarding `COc1ccc(/C=C(/C(=O)N2CCN(Cc3ccccc3)CC2)c2cc(OC)c(OC)c(OC)c2)cc1O`, the growth is 77.2% with BT-549 breast; 1.04% (active) with MDA-MB-435 melanoma; 45.6% in the assay on SW-620 colon; 20.9% in the assay on MCF7 breast; 32% with HCT-116 colon; 95.8% in the assay on HCC-2998 colon. Besides, the growth in the assay on KM12 colon is 55.9%.
With `CC(C)(C)CC(C)(C)Cc1ccc(OCCOCC[N+](C)(C)Cc2ccccc2)cc1`, the growth in the assay with BT-549 breast is -16% (active); in the assay with MDA-MB-435 melanoma it was -23.9% (active); with SW-620 colon, 30.2%; with MCF7 breast, 12.9%; in the assay with HCT-116 colon it was 20.8%; in the assay with HCC-2998 colon, -10% (active). Also, the growth in the assay with KM12 colon was -52.6% (active).
With `CC1(c2ccccc2Cl)NC(=O)NC1=O` (stereo not given), the growth with BT-549 breast is 99%; with MDA-MB-435 melanoma, 105%; in the assay with SW-620 colon, 102%; in the assay on MCF7 breast, 96.9%; with HCT-116 colon it was 107%; in the assay on HCC-2998 colon, 92.3%. For the same compound, the growth with KM12 colon was 109%.
Consider `COC(=O)CCc1n(Cc2ccc3ccccc3c2)c2ccccc2[n+]1Cc1ccc2ccccc2c1`, for which the growth with BT-549 breast was -7.25% (active); in the assay on MDA-MB-435 melanoma it was -13.5% (active); in the assay on SW-620 colon it was 12.1%; in the assay with MCF7 breast, 1.95% (active); in the assay on HCT-116 colon it was 0.405% (active); in the assay on HCC-2998 colon it was -2.47% (active). Further, in the assay on KM12 colon, the growth was -58.7% (active).
In the case of `N#Cc1c(NC(=O)c2cccs2)[n+]([O-])c2cc(C(F)(F)F)ccc2[n+]1[O-]`, the growth in the assay on BT-549 breast is 93.9%; with MDA-MB-435 melanoma, 106%; in the assay on SW-620 colon, 89%; in the assay with MCF7 breast, 98.7%; with HCT-116 colon, 95.2%; with HCC-2998 colon, 99.2%. The growth in the assay on KM12 colon is 108%.
